# Source: PubChem BioAssay (NCATS)
# Results filed as inconclusive are left out. Where a call stands in place of a potency, no number is given. A number with no mark means an inactive call. Activity calls are given as the source filed them. The call rests on the fitted dose curve; in most records, active means well fitted curve in the direction sought with a large enough effect; inconclusive means small, poorly fitted or top-dose-only effect, or another doubt; inactive means no such curve, though single readings can be large; an effect the other way counts as inactive or inconclusive.
# Assays:
# [1] = system: Zika virus NS2B-NS3 protease; assay: Primary screen GU AMC qHTS for Zika virus inhibitors (AID 1347154); further: nearly all actives have a fitted effect of over 70% in size
# How it was run: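 Unlinked Zika NS2B hydrophilic domain/NS3 protease domain noncovalent complex (25 nM final) in 10 mM Tris-HCl pH 8.0, 0.01% Tween 20, with AMC peptide substrate. Fluorescence (ex 340, em 450 nm) change over 15 min, room temperature; percent inhibition fitted to 4-parameter Hill equation.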
# [2] = Counterscreen qHTS for small molecule stabilizers of the endoplasmic reticulum resident proteome: GLuc-NoTag assay (AID 1508627);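 further: SH-SY5Y cells given compound then 100 nM thapsigargin to empty ER calcium; series mostly up to about 76 µM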
# How it was run: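 SH-SY5Y cells stably expressing constitutively secreted GLuc (no SERCaMP tag) were pre-incubated 5 h, treated with compound for 19 h, then 100 nM thapsigargin for 4 h at 37C; medium GLuc read by coelenterazine luminescence.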
smiles,measurement,setting,value
c1ncc(CCCC2CCNCC2)[nH]1,Potency,[1],inactive
same,Potency,[2],inactive
